Experimental findings from PubChem BioAssay (NCATS) are described below.

Test [1] deals with Zika virus NS2B-NS3 protease (linked construct). In words: Primary screen NINDS Rhodamine qHTS for Zika virus inhibitors (AID 1347160). Note: nearly all actives have a fitted effect of over 55% in size. Note: potency is the fitted concentration of half-maximal effect. The method in brief: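 Percent inhibition, normalized to uninhibited and enzyme-free controls, is fitted to a 4-parameter Hill equation. Fluorescence change comes from a 15-min cleavage of 1.5 microM bis-peptide Rhodamine110 substrate by 25 nM linked NS2B-NS3 at room temperature.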

Test [2] can be described thus: Confirmatory screen NINDS Rhodamine qHTS for Zika virus inhibitors (AID 1347161).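 Note: purified Zika NS2B-NS3 protease with linked NS2B cofactor domain and Rhodamine110 peptide substrate; series mostly up to about 110 µM; nearly all actives have a fitted effect of over 60% in size.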 The essentials:
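Enzyme (25 nM, linked NS2B-NS3) was preincubated 15 min with compound in 10 mM Tris-HCl pH 8.0, 0.01% Tween 20. Rhodamine110 substrate (1.5 microM) was then added and fluorescence read at start and after 15 min.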
A general note: In qHTS, concentration-response curves come from the screen itself.

Test [3] is described as follows: Vero cells viability qHTS for Zika virus inhibitors (AID 1347167). The method in brief:
(§1)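 Cells seeded at 2.5 x 10^5 cells/mL in DMEM with 4% FBS and attached overnight at 37 degrees C, then exposed to compound for 24 to 48 hours. Viability read as ATP content by CellTiter Glo luminescence.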

A short description of test [4]: HepG2 cells viability qHTS for Zika virus inhibitors (AID 1347168). Note: potency is the fitted concentration of half-maximal effect. The method in brief:
as §1

Test [5] concerns Zika virus NS2B-NS3 protease (unlinked complex). As to the kind of experiment: Primary screen GU Rhodamine qHTS for Zika virus inhibitors: Unlinked NS2B-NS3 protease assay (AID 1347159). Note: nearly all actives have a fitted effect of over 60% in size. The essentials: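 Compounds, tested up to 114 microM, were incubated for 15 minutes with 25 nM unlinked NS2B-NS3 protease at pH 8.0. Cleavage of 1.5 microM Rhodamine110 substrate was then followed by fluorescence for 15 minutes.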

The target of test [6] is Lysine-specific demethylase 5B (Homo sapiens) (UniProt Q9UGL1). As to the kind of experiment: Optimization screen for KDM5B Histone Demethylases FDH coupled qHTS against the LOPAC library (AID 1347166). The method in brief: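 KDM5BDeltaAP (200nM final) preincubated 10 min with compound, then 12.5uM H3K4Me3, 25uM a-ketoglutarate, ascorbate, Fe(II), NAD+ and FDH added; 50mM HEPES pH 7.5, 0.01% Tween-20. NADH fluorescence (340/450 nm) change over 30 min, room temperature.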
Chain of Lysine-specific demethylase 5B (Homo sapiens) (Q9UGL1 whole entry, looked up): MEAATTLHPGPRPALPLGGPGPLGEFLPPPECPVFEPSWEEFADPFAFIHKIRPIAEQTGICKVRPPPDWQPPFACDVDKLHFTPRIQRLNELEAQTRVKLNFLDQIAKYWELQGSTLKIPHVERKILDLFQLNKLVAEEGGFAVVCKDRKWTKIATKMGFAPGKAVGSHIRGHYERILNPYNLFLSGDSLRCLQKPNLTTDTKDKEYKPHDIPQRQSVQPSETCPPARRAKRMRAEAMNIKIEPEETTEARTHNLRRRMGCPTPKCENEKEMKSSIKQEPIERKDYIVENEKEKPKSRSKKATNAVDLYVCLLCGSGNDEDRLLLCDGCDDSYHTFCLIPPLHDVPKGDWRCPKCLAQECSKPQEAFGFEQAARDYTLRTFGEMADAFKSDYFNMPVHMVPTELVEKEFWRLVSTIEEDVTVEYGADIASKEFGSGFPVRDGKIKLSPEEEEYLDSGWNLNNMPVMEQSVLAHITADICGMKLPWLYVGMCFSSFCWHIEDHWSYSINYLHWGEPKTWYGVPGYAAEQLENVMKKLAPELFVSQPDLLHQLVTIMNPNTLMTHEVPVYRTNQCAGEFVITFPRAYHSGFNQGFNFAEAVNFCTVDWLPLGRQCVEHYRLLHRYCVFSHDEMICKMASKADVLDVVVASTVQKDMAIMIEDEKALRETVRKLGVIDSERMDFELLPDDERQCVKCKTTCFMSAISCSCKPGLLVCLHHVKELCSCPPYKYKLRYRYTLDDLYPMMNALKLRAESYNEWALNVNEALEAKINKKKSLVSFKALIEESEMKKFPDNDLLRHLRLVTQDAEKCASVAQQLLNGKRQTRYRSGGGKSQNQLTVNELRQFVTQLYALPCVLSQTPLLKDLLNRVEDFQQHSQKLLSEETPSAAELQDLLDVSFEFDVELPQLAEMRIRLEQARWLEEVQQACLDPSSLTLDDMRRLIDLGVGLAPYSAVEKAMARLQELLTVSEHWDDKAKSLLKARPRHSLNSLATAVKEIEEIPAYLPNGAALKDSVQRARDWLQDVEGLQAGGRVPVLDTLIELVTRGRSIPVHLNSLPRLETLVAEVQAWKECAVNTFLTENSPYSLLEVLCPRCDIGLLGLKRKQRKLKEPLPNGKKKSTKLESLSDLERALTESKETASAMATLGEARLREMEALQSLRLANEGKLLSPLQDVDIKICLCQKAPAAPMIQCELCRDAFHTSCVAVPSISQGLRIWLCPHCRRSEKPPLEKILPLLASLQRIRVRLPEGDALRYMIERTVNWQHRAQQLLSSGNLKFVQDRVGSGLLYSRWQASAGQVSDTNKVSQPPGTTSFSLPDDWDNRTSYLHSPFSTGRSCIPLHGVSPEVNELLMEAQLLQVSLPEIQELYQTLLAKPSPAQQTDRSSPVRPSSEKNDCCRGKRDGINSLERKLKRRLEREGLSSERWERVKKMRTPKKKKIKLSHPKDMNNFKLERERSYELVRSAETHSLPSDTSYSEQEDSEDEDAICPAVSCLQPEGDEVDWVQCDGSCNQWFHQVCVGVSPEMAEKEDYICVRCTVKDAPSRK

Results filed as inconclusive are left out. Entries that show only a call come without a potency. Calls of active or inactive are those of the source. Calls come from the whole dose curve; as a rule, active = well fitted curve in the direction sought with a large enough effect; inconclusive = small, poorly fitted or top-dose-only effect, or another doubt; inactive = no such curve, though single readings can be large; an effect the other way counts as inactive or inconclusive.

As for `c1cc(N[C@@H]2CCNC2)nc(-c2cnc3ccc(-c4cn[nH]c4)cn23)c1`, the Potency result in test [1], in test [2] and in test [4] was “inactive” each time. Further, the result in test [3] was inactive. In the case of `Cc1ccccc1C(=O)Nc1ccc(C(=O)N2CCCC(O)c3cc(Cl)ccc32)c(C)c1` (centres undefined), the Potency result in test [5] and in test [1] was “inactive” each time.

As for `CCN(CC)Cc1ccc2cc(COC(=O)Nc3ccc(C(=O)NO)cc3)ccc2c1`, the Potency result in test [5] and in test [1] was “inactive” each time. For `Cc1cnc(Nc2ccc(CN3CCOCC3)cc2)nc1Nc1cccc(S(=O)(=O)NC(C)(C)C)c1`, the Potency result in test [5] and in test [1] was “inactive” throughout. Consider `CCc1nc(-c2cccc(C)c2)c(-c2ccnc(NC(=O)c3ccccc3)c2)s1`, for which the Potency entry in test [5] and in test [1] was “inactive” each time. Take `CC1=C(C(=O)Nc2cc3cn[nH]c3cc2F)C(c2ccc(Cl)cc2F)N=C(c2ccnc(Cl)c2)N1` (centres undefined): the Potency result in test [5] and in test [1] was “inactive” each time. For `N[C@H]1CN(c2c(F)cc3c(=O)c(C(=O)O)cn(C4C[C@@H]4F)c3c2Cl)CC12CC2` (some centres undefined), the Potency result in test [5] and in test [1] was “inactive” in each case.

Turning to `C[C@H]1[C@@H](OC(=O)CCC(=O)O)O[C@@H]2O[C@@]3(C)CC[C@@H]4[C@H](C)CC[C@@H]1[C@@]24OO3`, the Potency entry in test [5] and in test [1] was “inactive” in each case. On to `C=C(C)[C@@H]1CC[C@]2(C(=O)O)CC[C@]3(C)[C@H](CC[C@@H]4[C@@]5(C)CC[C@H](O)C(C)(C)[C@@H]5CC[C@]43C)[C@@H]12`, for which, in test [1], the Potency was 6.21 µM (active).

For `C[C@@H](NCc1cc2ccccc2[nH]1)c1cccc2ccccc12`, the Potency entry in test [2] is “inactive”. Regarding `C[C@H]1COc2c(N3CCN(C)CC3)c(F)cc3c(=O)c(C(=O)O)cn1c23`, in test [3], the call was inactive. Moreover, in test [4], the Potency entry was “inactive”. For `CS(=O)(=O)N1CCc2c(-c3cnc(N)nc3)nc(N3CCOCC3)nc21`, the Potency result in test [5] and in test [1] was “inactive” in each case. In the case of `CC(O)(C#Cc1ccc2c(c1)N(c1nc(N)ncc1Cl)CC2)c1nccs1` (centres undefined), the Potency result in test [1] was “inactive”. Consider `O=c1[nH]c(=O)n([C@H]2C[C@@H](O)[C@@H](CO)O2)cc1C=CBr`, for which the outcome in test [6] was inactive. `CC(C)n1cnc2c(NCCc3ccc(O)cc3)nc(-c3csc4ccccc34)nc21`: in test [1], the Potency entry is “inactive”. On to `OCCNC1CCCc2c1[nH]c1ccc(-c3ccccc3)cc21` (centres undefined), for which the Potency result in test [5] and in test [1] was “inactive” each time.

Take `Oc1cc(-c2nc(-c3ccccc3)[nH]c2-c2ccncc2)ccc1Cl`: the Potency result in test [1] is “inactive”. For the compound `CNC(=O)c1cccc(-c2ccc3c(N4CCOC[C@H]4C)nc(N4CCOC[C@H]4C)nc3n2)c1`, the Potency result in test [2] and in test [4] was “inactive” in each case. The call in test [3] was inactive. As to `Cc1cncc2cccc(S(=O)(=O)N3CCCN(C(=O)CN)C[C@@H]3C)c12`, the Potency result in test [5] and in test [1] was “inactive” each time. In the case of `COc1cc(CCc2cc(NC(=O)c3ccc(N4C[C@@H](C)N[C@@H](C)C4)cc3)n[nH]2)cc(OC)c1`, the Potency result in test [5] and in test [1] was “inactive” each time. On to `COc1ccc2cc([S+]([O-])Cc3ncc(C)c(OC)c3C)nc2c1`, for which the compound was called inactive in test [6].

As for `CN[C@@H]1C[C@H]2O[C@@](C)([C@H]1OC)n1c3ccccc3c3c4c(c5c6ccccc6n2c5c31)C(=O)N[C@H]4O`, the Potency result in test [2] is “inactive”. In test [4], the Potency was 10.4 µM (active). With `C[C@H](O)[C@@H]1C(=O)N2C(C(=O)O)=C(S[C@@H]3CN[C@H](CNS(N)(=O)=O)C3)[C@@H](C)[C@@H]12`, the Potency entry in test [5] and in test [1] was “inactive” each time. In the case of `FC(F)(F)c1ccc(Nc2nc3ccc(Oc4ccnc(-c5ncc(C(F)(F)F)[nH]5)c4)cc3[nH]2)cc1`, the Potency entry in test [1] was “inactive”. Turning to `Oc1ccc([C@@H]2Oc3ccc(O)cc3[C@@H]3CCC[C@@H]32)cc1`, the Potency entry in test [1] is “inactive”. On to `Nc1ccc(C(=O)Nc2cccc(-c3nc(N4CCOCC4)c4oc5ncccc5c4n3)c2)cn1`, for which the Potency result in test [1] was “inactive”.

Turning to `Cn1cnc2c(F)c(Nc3ccc(Br)cc3F)c(C(=O)NOCCO)cc21`, the Potency entry in test [5] and in test [1] was “inactive” throughout. In the case of `C[N+]1(C)[C@@H]2C[C@@H](OC(=O)C(O)(c3cccs3)c3cccs3)C[C@H]1[C@@H]1O[C@@H]12`, the Potency result in test [5] and in test [1] was “inactive” in each case.
